± gives the standard deviation.
What was measured:
[1] = tested on: MILI (PIWIL2) piRISC loaded with L1MC piRNA (26 nt); assay: pre-steady-state target cleavage rate (min^-1); guide: L1MC piRNA 5'p-UAACUAAAUACUAUGCAAGCUGUAGG; higher = faster piRNA-guided slicing of the target; details: auxiliary factor: 500 nM mouse GTSF1
In short: (§1)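 Cleave-'n-Seq: 1 nM active affinity-purified piRISC with one synthetic guide and 0.1 nM transcribed, DNA-blocked target RNA library were mixed, with or without 500 nM GTSF1 partner protein, in HEPES–potassium acetate buffer at 33 °C for 0–8 or 0–960 min. Uncleaved targets were sequenced and normalised to depth and to weakly complementary targets, three trials were pooled, and k3 was capped at 0.0001 min^-1. The pre-steady-state cleavage rate was fitted […].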

[2] = tested on: EfPiwi piRISC loaded with L1MC piRNA (26 nt); assay: pre-steady-state target cleavage rate (min^-1); auxiliary factor: 500 nM Ephydatia muelleri Gtsf1; guide: L1MC piRNA 5'p-UAACUAAAUACUAUGCAAGCUGUAGG; MIWI and MILI are mouse PIWI proteins and EfPiwi is from a freshwater sponge; tags in brackets are library labels; higher = faster piRNA-guided slicing of the target
In short: as §1

UCCUGGAACAGCUUGCAUAGUAUUUUGUUA
pre-steady-state target cleavage rate [1]: 0.154 ± 0.029
pre-steady-state target cleavage rate [2]: 0.00368 ± 0.0018

UCCUGGAUGUCCUUGCAUAGUAUUUAGAUUA
pre-steady-state target cleavage rate [1]: 0.101 ± 0.022
pre-steady-state target cleavage rate [2]: 0.00316 ± 0.003

UCCUGGAUCAGCUUGCAUAGUUUUUAGUAA
pre-steady-state target cleavage rate [1]: 0.0337 ± 0.0089
pre-steady-state target cleavage rate [2]: 0.00477 ± 0.0025

UCCUGCUACAGCUUGCAUAGUUUUAAGUUA
pre-steady-state target cleavage rate [1]: 0.0676 ± 0.015
pre-steady-state target cleavage rate [2]: 0.00341 ± 0.0017

UCCUGGAUCAGCUUGCCAUAGUAUUUAGUUA
pre-steady-state target cleavage rate [1]: 0.0992 ± 0.014
pre-steady-state target cleavage rate [2]: 0.00658 ± 0.0025

UCCUGGUACAGCUUGCAUAGUAUUGAGUUA
pre-steady-state target cleavage rate [1]: 0.155 ± 0.032
pre-steady-state target cleavage rate [2]: 0.00418 ± 0.0024

UCCUCCUACAGCUUGCAUACGUAUUUAGUUA
pre-steady-state target cleavage rate [1]: 0.00561 ± 0.0046
pre-steady-state target cleavage rate [2]: 0.0035 ± 0.0025

UCCUGGAUGUGCUUCCAAAGUAUUUAGUUA
pre-steady-state target cleavage rate [1]: 0.0214 ± 0.0068
pre-steady-state target cleavage rate [2]: 0.00463 ± 0.0046

UCCUGGAUGAGCUUGCAUUGUAUUUAGAUA
pre-steady-state target cleavage rate [1]: 0.156 ± 0.038
pre-steady-state target cleavage rate [2]: 0.00248 ± 0.0021

UCCUGGUACAGCUUGCAUAGUAUUUAGAAA
pre-steady-state target cleavage rate [1]: 0.162 ± 0.03
pre-steady-state target cleavage rate [2]: 0.00435 ± 0.0017

UCCUCCUACAGCUUGCAUAGUAUUUACAAA
pre-steady-state target cleavage rate [1]: 0.197 ± 0.04
pre-steady-state target cleavage rate [2]: 0.00422 ± 0.003

UCCUGCUACAGGUUCCAUAGUAUUUAGUUA
pre-steady-state target cleavage rate [1]: 0.00943 ± 0.0066
pre-steady-state target cleavage rate [2]: 0.00222 ± 0.0021

UCCUGGUACAGCUUGCAUACUAUUUAGUAA
pre-steady-state target cleavage rate [1]: 0.0573 ± 0.023
pre-steady-state target cleavage rate [2]: 0.00327 ± 0.0023

UCCUGGAUCAGCUUGCAUAGUAUUUUGAAA
pre-steady-state target cleavage rate [1]: 0.108 ± 0.027
pre-steady-state target cleavage rate [2]: 0.00318 ± 0.0016

UCCUGGAACAGCUUGCAUAGUAUUUAGCUUA
pre-steady-state target cleavage rate [1]: 0.195 ± 0.047
pre-steady-state target cleavage rate [2]: 0.00529 ± 0.0018

UCCUCCUACAGCUUGCAUAGUUAAUAGUUA
pre-steady-state target cleavage rate [1]: 0.0685 ± 0.022
pre-steady-state target cleavage rate [2]: 0.00703 ± 0.0035

UCCUGGUACAGCUUGCUUAGUAUUUAGAUA
pre-steady-state target cleavage rate [1]: 0.122 ± 0.024
pre-steady-state target cleavage rate [2]: 0.00305 ± 0.0025

UCCUGGAUCAGCUUGCAUAGUAUUUUCAAA
pre-steady-state target cleavage rate [1]: 0.0677 ± 0.013
pre-steady-state target cleavage rate [2]: 0.00307 ± 0.0027

UCCUGGUACAGCUUGCAUAGUAUUUAGCUUA
pre-steady-state target cleavage rate [1]: 0.204 ± 0.041
pre-steady-state target cleavage rate [2]: 0.00493 ± 0.0023

UCCUGGAUGUCCUUGCAUAGUAUUUAGGUUA
pre-steady-state target cleavage rate [1]: 0.0768 ± 0.019
pre-steady-state target cleavage rate [2]: 0.00393 ± 0.0033

UCCUGGUAGUGCUUGCAUAGUAUUUAGAAA
pre-steady-state target cleavage rate [1]: 0.0343 ± 0.013
pre-steady-state target cleavage rate [2]: 0.00197 ± 0.0017

UCCUGGAACAGCAUGCAUAGUAUUUAGAUA
pre-steady-state target cleavage rate [1]: 0.188 ± 0.022
pre-steady-state target cleavage rate [2]: 0.00441 ± 0.0022

UCCUCCUACAGCUUGCAUAGUAAAUACAAA
pre-steady-state target cleavage rate [1]: 0.0608 ± 0.018
pre-steady-state target cleavage rate [2]: 0.00363 ± 0.003

UCCUGCUACUGCUUGCAUAGUAUUUAGUAA
pre-steady-state target cleavage rate [1]: 0.146 ± 0.034
pre-steady-state target cleavage rate [2]: 0.00464 ± 0.0016

UCCUGCUACAGCUUGCAUAGUAUUUAGAAA
pre-steady-state target cleavage rate [1]: 0.157 ± 0.032
pre-steady-state target cleavage rate [2]: 0.00439 ± 0.0012

UCCUCCUACAGCUUGCAUUGUAUUUAGAUA
pre-steady-state target cleavage rate [1]: 0.119 ± 0.019
pre-steady-state target cleavage rate [2]: 0.00539 ± 0.0029

UCCUCCUACAGCUUGCAUAGAAUUUAGAAA
pre-steady-state target cleavage rate [1]: 0.0449 ± 0.015
pre-steady-state target cleavage rate [2]: 0.00385 ± 0.0019

UCCUGGAUGUCCUUGCAUAGUAUUAUAGUUA
pre-steady-state target cleavage rate [1]: 0.122 ± 0.019
pre-steady-state target cleavage rate [2]: 0.00424 ± 0.0041

UCCUCCUACAGCUUGCAUAGAAUUUAGUUA
pre-steady-state target cleavage rate [1]: 0.1 ± 0.021
pre-steady-state target cleavage rate [2]: 0.0078 ± 0.0023

UCCUGGAUCAGCUUGCACUAGUAUUUAGUUA
pre-steady-state target cleavage rate [1]: 0.00868 ± 0.0048
pre-steady-state target cleavage rate [2]: 0.00365 ± 0.0027

UCCUGCUACUCCUUGCAUAGUAUUUAGAAA
pre-steady-state target cleavage rate [1]: 0.0806 ± 0.019
pre-steady-state target cleavage rate [2]: 0.00264 ± 0.002

UCCUGGUACAGCUUGCAUAGUAUUAACUUA
pre-steady-state target cleavage rate [1]: 0.0223 ± 0.0097
pre-steady-state target cleavage rate [2]: 0.0032 ± 0.0024

UCCUGGAUCUCCUUGCAUAGUAUUUAGAAA
pre-steady-state target cleavage rate [1]: 0.192 ± 0.031
pre-steady-state target cleavage rate [2]: 0.00628 ± 0.0051

UCCUCCUACAGCUUGCAUAGUAAUUACUUA
pre-steady-state target cleavage rate [1]: 0.0937 ± 0.025
pre-steady-state target cleavage rate [2]: 0.005 ± 0.0027

UCCUGGAACAGCUUGCAUUGUAUUUUGUUA
pre-steady-state target cleavage rate [1]: 0.102 ± 0.013
pre-steady-state target cleavage rate [2]: 0.00509 ± 0.0026

UCCUGGAACUCGUUGCAUAGUAUUUAGAAA
pre-steady-state target cleavage rate [1]: 0.136 ± 0.021
pre-steady-state target cleavage rate [2]: 0.00502 ± 0.004

UCCUCCUACAGCAUGCAUAGUAUUUAGAUA
pre-steady-state target cleavage rate [1]: 0.176 ± 0.027
pre-steady-state target cleavage rate [2]: 0.00452 ± 0.0019

UCCUGGAAGUCCUUGCAUAGUAUUUAGAAA
pre-steady-state target cleavage rate [1]: 0.151 ± 0.03
pre-steady-state target cleavage rate [2]: 0.00315 ± 0.0023

UCCUGGAUGAGCUUGCAUAGUAUUAAGAAA
pre-steady-state target cleavage rate [1]: 0.0183 ± 0.0092
pre-steady-state target cleavage rate [2]: 0.004 ± 0.0026

UCCUCCUACAGCUUCCAUAGUAUUUAGUUA
pre-steady-state target cleavage rate [1]: 0.0831 ± 0.025
pre-steady-state target cleavage rate [2]: 0.0042 ± 0.0019

UCCUGGAUGAGCUUGGCAUAGUAUUUAGUUA
pre-steady-state target cleavage rate [1]: 0.224 ± 0.054
pre-steady-state target cleavage rate [2]: 0.0123 ± 0.0039

UCCUGGAUCAGCUUGCAUAGUAUUUACAUA
pre-steady-state target cleavage rate [1]: 0.0335 ± 0.0081
pre-steady-state target cleavage rate [2]: 0.00271 ± 0.0021

UCCUGGAACAGCUUGCAUAGUAUUUCGUUA
pre-steady-state target cleavage rate [1]: 0.0829 ± 0.02
pre-steady-state target cleavage rate [2]: 0.0025 ± 0.0013

UCCUCCUACAGCUUGCAAUAGUAUUUAGUUA
pre-steady-state target cleavage rate [1]: 0.0415 ± 0.01
pre-steady-state target cleavage rate [2]: 0.0427 ± 0.014

UCCUGCUAGAGCUUCCAUAGUAUUUAGUUA
pre-steady-state target cleavage rate [1]: 0.246 ± 0.047
pre-steady-state target cleavage rate [2]: 0.00239 ± 0.0017

UCCUGCUACACCUUGCAUAGUAUUUUGUUA
pre-steady-state target cleavage rate [1]: 0.1 ± 0.032
pre-steady-state target cleavage rate [2]: 0.00317 ± 0.0023

UCCUGGAUGUGCAAGCAUAGUAUUUAGAAA
pre-steady-state target cleavage rate [1]: 0.0135 ± 0.0052
pre-steady-state target cleavage rate [2]: 0.00423 ± 0.0039

UCCUCGAACAGCUUGCAUAGUAUUUACAAA
pre-steady-state target cleavage rate [1]: 0.0992 ± 0.021
pre-steady-state target cleavage rate [2]: 0.00433 ± 0.0025

UCCUGGAACAGCUUGCUUAGUAUUUAGUAA
pre-steady-state target cleavage rate [1]: 0.238 ± 0.022
pre-steady-state target cleavage rate [2]: 0.00393 ± 0.0022

UCCUCCUACAGCUUGCAUAGUUUUUACAAA
pre-steady-state target cleavage rate [1]: 0.0506 ± 0.013
pre-steady-state target cleavage rate [2]: 0.00552 ± 0.0037

UCCUGGAACACCUUGCAUAGUAUUUAGAUA
pre-steady-state target cleavage rate [1]: 0.183 ± 0.043
pre-steady-state target cleavage rate [2]: 0.0026 ± 0.0026

UCCUGGAACAGCUUCCAUAGUAUUUAGUAA
pre-steady-state target cleavage rate [1]: 0.0767 ± 0.03
pre-steady-state target cleavage rate [2]: 0.00376 ± 0.0014

UCCUGGAUGAGCUUGCAUAGUAUUUAGAAA
pre-steady-state target cleavage rate [1]: 0.119 ± 0.03
pre-steady-state target cleavage rate [2]: 0.00648 ± 0.0025

UCCUGCUACAGCUUGCAUAGUAUUUACUUA
pre-steady-state target cleavage rate [1]: 0.171 ± 0.032
pre-steady-state target cleavage rate [2]: 0.00356 ± 0.0027

UCCUGGAACAGCUAGCAUAGUAUUUAGAAA
pre-steady-state target cleavage rate [1]: 0.219 ± 0.034
pre-steady-state target cleavage rate [2]: 0.00262 ± 0.0023

UCCUGCUACAGCUUGCAAAGUAUUUAGAAA
pre-steady-state target cleavage rate [1]: 0.159 ± 0.033
pre-steady-state target cleavage rate [2]: 0.00352 ± 0.002

UCCUCCUACAGCUUGCAUAGUAUUUGUUA
pre-steady-state target cleavage rate [1]: 0.203 ± 0.04
pre-steady-state target cleavage rate [2]: 0.00561 ± 0.0026

UCCUGGUACUCCUUGCAUAGUAUUUAGUAA
pre-steady-state target cleavage rate [1]: 0.131 ± 0.032
pre-steady-state target cleavage rate [2]: 0.00302 ± 0.002

UCCUGGUACAGCUUGCAUAGUAAUUACAAA
pre-steady-state target cleavage rate [1]: 0.021 ± 0.0095
pre-steady-state target cleavage rate [2]: 0.00331 ± 0.0026

UCCUCCUACAGCUUGGAUAGAAUUUAGUUA
pre-steady-state target cleavage rate [1]: 0.0614 ± 0.015
pre-steady-state target cleavage rate [2]: 0.00574 ± 0.0016

Reference: the supplement of paper PMC10338343
